# Records with an inconclusive call do not appear. The source made the active and inactive calls. The call rests on the fitted dose curve; in most records, active means well fitted inhibition curve with a large enough effect; inconclusive means small, poorly fitted or top-dose-only effect; inactive means flat fitted curve, though single readings scatter.
# Tested on: Zika virus NS2B-NS3 protease
# Assay: Primary screen GU AMC qHTS for Zika virus inhibitors (AID 1347154); further: nearly all actives have a fitted effect of over 70% in size;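 on activity change, negative = inhibition: 0% = no-inhibitor control and -100% = no-enzyme control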
# Conditions: Zika NS2B-NS3 unlinked protease, AMC fluorogenic substrate; series mostly up to 54.1 µM; activity change, negative = inhibition: at the top concentration
# In short: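 Unlinked Zika NS2B hydrophilic domain/NS3 protease domain noncovalent complex (25 nM final) in 10 mM Tris-HCl pH 8.0, 0.01% Tween 20, with AMC peptide substrate. Fluorescence (ex 340, em 450 nm) change over 15 min, room temperature; percent inhibition fitted to 4-parameter Hill equation.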
# Potency means the concentration at half of the fitted maximal effect.
Structure (SMILES),"activity change, negative = inhibition",Potency
O=C1C(CCS(=O)c2ccccc2)C(=O)N(c2ccccc2)N1c1ccccc1 (stereo not given),-6.59% (inactive),
Cc1nc(-c2ccc(Cl)cc2)oc1COC(C)(C)C(=O)O,-7.55% (inactive),
C[C@]12CCC(=O)C=C1C=C[C@@H]1[C@@H]2CC[C@@]2(C)[C@H]1CC[C@@]21CCC(=O)O1,2.34% (inactive),
OCc1ccccn1,1.33% (inactive),
CCCCCCCCNC(C)C(O)c1ccc(SC(C)C)cc1 (stereo not given),-11.8% (inactive),
COc1ccc(CN(CCN(C)C)c2ncccn2)cc1,-0.0404% (inactive),
CC(C)CCCC(C)N (stereo not given),-4.32% (inactive),
CC[C@]12CCCN3CCc4c(n(c5ccccc45)C(=O)C1)[C@@H]32,-7.69% (inactive),
O=C(NC1CCN(CCc2c[nH]c3ccccc23)CC1)c1ccccc1,-2.59% (inactive),
Nc1nc(-c2ccccc2)c(Br)c(=O)[nH]1,-3.04% (inactive),
CCCCCCCCCCCCCCCCO,-10.8% (inactive),
CC(C)[C@@H]1CC[C@@H](C)CC1=O,-9.92% (inactive),
CCc1oc2ccccc2c1C(=O)c1cc(I)c(O)c(I)c1,,28.7 µM (active)
O=C1[C@H](CC[C@H](O)c2ccc(F)cc2)[C@@H](c2ccc(O)cc2)N1c1ccc(F)cc1,-10.6% (inactive),
CCN(CC)CCNc1ccc(CO)c2sc3ccccc3c(=O)c12,-17.2% (inactive),
C[C@@H](O)[C@H]1C(=O)N2C(C(=O)O)=C(S[C@@H]3CN[C@H](CNS(N)(=O)=O)C3)[C@H](C)[C@H]12,-4.18% (inactive),
CCOc1ccccc1C(N)=O,0.723% (inactive),
NS(=O)(=O)c1ccc(Cl)c(S(N)(=O)=O)c1,-0.458% (inactive),
Cc1cccc(C)c1NC(=O)CN1CCCCCC1,-2.39% (inactive),
O=C(O)C(Cc1cc(I)c(O)c(I)c1)c1ccccc1 (stereo not given),-12.3% (inactive),
